Reference: PubChem BioAssay (Tox21)
Several values for one entry are separate records, joined by “and”; a condition that tells them apart may be missing. Identical values can stand only once. Records with an inconclusive call do not appear. A call without a number means that no potency is given here. The source holds several records for some structures; these can differ, active in one and inactive in another. Activity calls are given as the source filed them. Unless noted, calls follow the shape of the dose curve; as a rule, active = well fitted curve in the direction sought with a large enough effect in the repeat runs; inconclusive = weak or mixed curves; inactive = no such curve, though single readings can be large; an effect the other way counts as inactive or inconclusive.

How the values were obtained:
[1] = qHTS assay to identify small molecule antagonists of the vitamin D receptor (VDR) signaling pathway - cell viability counter screen (AID 743225); also: nearly all actives have a fitted effect of over 50% in size
In short: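 Cells (VDR-UAS-bla HEK 293T) are plated, rested 4 h at 37C, dosed with compound and 3 nM final 1-alpha,25-dihydroxy vitamin D3, and incubated 16 h. Viability is taken from CellTiter-Glo luminescence in the reporter wells.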

[2] = qHTS assay to identify small molecule agonists of the NFkB signaling pathway (AID 1159509; active = well fitted curve in the direction sought with a large enough effect in the signal ratio in the repeat runs, not every such curve was filed as active; the % refers to the signal ratio; also: series mostly up to about 61 µM)
In short: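 Agonist activity was read as beta-lactamase-driven FRET change (460 and 530 nm emission, 405 nm excitation) following 1.5 hr substrate loading at room temperature. Beforehand, ME-180 NFkB-bla reporter cells were treated with compounds for 5 hr at 37 C.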

[3] = qHTS assay to identify small molecule agonists of the NFkB signaling pathway - cell viability counter screen (AID 1159515; calls by dose curve; also: series mostly up to about 61 µM; nearly all actives have a fitted effect of over 55% in size)
In short: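 Parallel cytotoxicity counter screen in ME-180 cells carrying an NFkB-response-element beta-lactamase reporter, 2,000 cells/well. Compound exposure lasted 5 hr at 37 C, 5% CO2. Cell viability was quantified by CellTiter-Glo luminescence.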

[4] = qHTS assay to identify small molecule agonists of the endoplasmic reticulum stress response signaling pathway (AID 1159516; active = well fitted activation curve with a large enough effect in the signal ratio in the repeat runs, not every such curve was filed as active; the % refers to the signal ratio)
In short: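 Using a HeLa line with an ESRE-driven beta-lactamase gene, agonist activity was measured by FRET substrate fluorescence (460 and 530 nm emission) after cells were treated with compounds for 5 hr at 37 C and 5% CO2.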

[5] = qHTS assay to identify small molecule agonists of the endoplasmic reticulum stress response signaling pathway - cell viability counter screen (AID 1159517; calls by dose curve;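 also: HeLa cells carrying an ER stress response element beta-lactamase reporter; series mostly up to about 61 µM; nearly all actives have a fitted effect of over 50% in size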)
In short: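 Cpd-treated ESRE-bla HeLa (5 hr, 37 C) → LiveBLAzer 2 hr RT → CellTiter-Glo 30 min RT → luminescence.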

[6] = qHTS assay to identify small molecule antagonists of the retinoid-related orphan receptor gamma (ROR-gamma) signaling pathway - cell viability counter screen (AID 1159520); also: nearly all actives have a fitted effect of over 50% in size
In short: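 Tet-on ROR gamma CHO cells (1,000/well) were plated 4 hr, given compounds in DMSO for 2 hr at 37 C, then induced with 1 uM final doxycycline for 16 hr. Viability was read as ATP by CellTiter-Glo luminescence after 30 min.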

[7] = target: Nuclear receptor ROR-gamma (Homo sapiens) (UniProt P51449); test: qHTS assay to identify small molecule antagonists of the retinoid-related orphan receptor gamma (ROR-gamma) signaling pathway (AID 1159521; also: nearly all actives have a fitted effect of over 50% in size; also: potency is read from the fitted curve at half-maximal effect)
In short: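 RORγ antagonism is scored from reduced reporter luminescence in Tet-on CHO cells. Induction used 1 uM final doxycycline hyclate for 16 h at 37 C, following a 2 h compound exposure.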

[8] = qHTS assay to identify small molecule agonists of the AP-1 signaling pathway - cell viability counter screen (AID 1159525; calls by dose curve; also: nearly all actives have a fitted effect of over 55% in size)
In short: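 Each titration point was normalised to DMSO and tetra n-octyl ammonium bromide controls. The read was Cell Titer Glo luminescence after 30 min at RT, following 5 h compound exposure of ME-180 AP-1-bla cells at 37 °C.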

[9] = qHTS assay to identify small molecule agonists of the AP-1 signaling pathway (AID 1159526; calls by dose curve)
[10] = target: Retinoic acid receptor RXR-alpha (Homo sapiens) (UniProt P19793); test: qHTS assay to identify small molecule agonists of the RXR signaling pathway (AID 1159527; calls by dose curve; also: nearly all actives have a fitted effect of over 35% in size; also: potency is read from the fitted curve at half-maximal effect)
In short: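 qHTS of the Tox21 10K library in GeneBLAzer RXR-alpha HEK 293T cells carrying a beta-lactamase reporter […]; 16 hr treatment, 9-cis retinoic acid as agonist control, FRET read-out.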

[11] = qHTS assay to identify small molecule antagonists of the retinoid acid receptor (RAR) signaling pathway - cell viability counter screen (AID 1159551); also: nearly all actives have a fitted effect of over 35% in size
In short: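 ATP-based viability, C3RL4 cells, 6 h at 37 C with 1 uM final retinol co-added after compound; luminescence read 30 min post CellTiter-Glo, RT.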

[12] = qHTS assay to identify small molecule antagonists of the retinoic acid receptor (RAR) signaling pathway (AID 1159552; also: nearly all actives have a fitted effect of over 50% in size; also: potency is read from the fitted curve at half-maximal effect)
In short: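 Quantitative HTS in C3RL4 RARE-luciferase reporter cells. Compounds were added with 1 uM (final) retinol; luminescence was read after 6 hr.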

[13] = qHTS assay to identify small molecule agonists of the retinoic acid receptor (RAR) signaling pathway (AID 1159553); also: potency is read from the fitted curve at half-maximal effect
In short: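 Quantitative high-throughput format: the Tox21 10K library was tested on C3RL4 RARE-luciferase cells for 6 hr at 37 C and 5% CO2, with luminescence measured after a 30 min room-temperature reagent step.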

[14] = qHTS assay to identify small molecule agonists of the vitamin D receptor (VDR) signaling pathway - cell viability counter screen (AID 743224)
In short: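 Compounds were pin-transferred onto VDR-bla cells plated 4 h earlier; following 16 h incubation at 37C, cell viability was quantified by CellTiter-Glo luminescence after 30 min at room temperature.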

[15] = qHTS assay to identify small molecule agonists of the RXR signaling pathway - cell viability counter screen (AID 1159529)
In short: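 Cell viability is measured by CellTiter-Glo luminescence, 30 min at room temperature, in wells already read for beta-lactamase. Engineered HEK 293T cells (RXR-alpha-UAS-bla) are dosed 16 hr at 37 C. Tetraoctyl ammonium bromide serves as positive control.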

Sequence of Retinoic acid receptor RXR-alpha (Homo sapiens) (P19793 whole entry, looked up): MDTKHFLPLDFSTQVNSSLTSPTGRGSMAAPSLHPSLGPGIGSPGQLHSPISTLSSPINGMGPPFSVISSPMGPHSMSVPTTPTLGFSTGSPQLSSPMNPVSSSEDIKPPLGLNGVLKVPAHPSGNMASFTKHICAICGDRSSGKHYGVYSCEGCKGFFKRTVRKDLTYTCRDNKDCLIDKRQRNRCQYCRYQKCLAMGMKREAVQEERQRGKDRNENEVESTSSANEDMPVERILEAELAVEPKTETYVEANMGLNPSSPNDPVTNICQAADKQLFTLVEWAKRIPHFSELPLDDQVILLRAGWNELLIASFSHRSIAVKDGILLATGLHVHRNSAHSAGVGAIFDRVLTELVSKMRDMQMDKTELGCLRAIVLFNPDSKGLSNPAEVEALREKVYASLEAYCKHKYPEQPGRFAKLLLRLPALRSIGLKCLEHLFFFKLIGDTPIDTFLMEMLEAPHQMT

Compound | outcome [1] | outcome [2] | outcome [3] | outcome [4] | outcome [5] | outcome [6] | Potency [7] | outcome [8] | Potency [9] | Potency [10] | outcome [11] | Potency [12] | Potency [13] | Potency [14] | outcome [15]
Cc1cc(Cl)ccc1OC(C)C(=O)O (stereo not given) | inactive | inactive | inactive | inactive | inactive | inactive | inactive | inactive | inactive | inactive | inactive | inactive | inactive | – | –
Nc1ccc(N)cc1 | inactive | inactive | inactive | inactive | – | inactive | inactive | inactive | inactive | inactive | inactive | inactive | 34.4 µM (active) and 23.7 µM (active) | inactive | –
COC(C)(C)CCCC(C)C/C=C/C(C)=C/C(=O)OC(C)C (stereo not given) | inactive | inactive | inactive | inactive | – | inactive | inactive | inactive | inactive | inactive | inactive | inactive | inactive | – | –
Oc1ccc(Cl)cc1 | inactive | inactive | inactive | inactive | – | inactive | inactive | inactive | inactive | inactive | inactive | inactive | inactive | – | –
C[C@]12CC[C@H](O)CC1=CC[C@@H]1[C@@H]2CC[C@]2(C)C(=O)CC[C@@H]12 | inactive | – | inactive | inactive | – | inactive | 24.4 µM (active) and 24.3 µM (active) | inactive | inactive | – | inactive | inactive | inactive | inactive | inactive
O=C(O)C(Br)Br | inactive | inactive | inactive | inactive | – | inactive | inactive | inactive | inactive | inactive | inactive | – | – | – | inactive
C=C(C)C(=O)OCC(CC)CCCC (stereo not given) | inactive | inactive | inactive | inactive | – | inactive | 49.5 µM (active) and inactive | inactive | inactive | inactive | inactive | inactive | inactive | – | –
CCSC(=O)N1CCCCCC1 | inactive | inactive | inactive | inactive | – | inactive | inactive | inactive | inactive | inactive | inactive | inactive | inactive | – | inactive
O=S(=O)(O)OOS(=O)(=O)O | inactive | inactive | inactive | inactive | – | inactive | inactive | inactive | inactive | inactive | inactive | – | – | inactive | –
Cc1ccccc1N | inactive | inactive | inactive | inactive | – | inactive | inactive | inactive | inactive | inactive | inactive | – | – | inactive | –
COc1cc(-c2ccc(N)c(OC)c2)ccc1N | inactive | inactive | inactive | – | inactive | inactive | inactive | inactive | inactive | inactive | inactive | inactive and 58.3 µM (active) | inactive | – | –
CNC(=O)Oc1cccc2ccccc12 | inactive | inactive | inactive | inactive | – | inactive | inactive | inactive | inactive | inactive | inactive | inactive | inactive | inactive | –
CC(=O)/C=C/c1ccccc1 | inactive | inactive | inactive | inactive | – | inactive | inactive | inactive | inactive | inactive | inactive | – | – | inactive | –
N#CN=C(N)N | inactive | inactive | inactive | inactive | – | inactive | inactive | inactive | inactive | inactive | inactive | inactive | inactive | inactive | –
Cl[C@H]1OCCO[C@@H]1Cl | inactive | inactive | inactive | inactive | – | inactive | inactive | inactive | inactive | inactive | inactive | inactive | inactive | inactive | –
CCCCC(CC)C(=O)Cl (stereo not given) | inactive | inactive | inactive | inactive | – | inactive | inactive | inactive | inactive | inactive | inactive | inactive | inactive | – | –
Cc1ccc(N=C=O)cc1N=C=O | inactive | inactive | inactive | inactive | – | inactive | inactive | inactive | inactive | inactive | inactive | inactive | inactive | – | –
CCOc1ccc(N)cc1 | inactive | inactive | inactive | inactive | – | inactive | inactive | inactive | inactive | 11 µM (active) and inactive | inactive | inactive | inactive | inactive | –
COP(=S)(OC)SCN1C(=O)c2ccccc2C1=O | inactive | inactive | inactive | inactive | – | inactive | – | inactive | inactive | inactive | inactive | – | – | – | inactive
[N-]=[N+]=CC(=O)OC[C@H](N)C(=O)O | inactive | inactive | inactive | inactive | – | inactive | inactive | inactive | inactive | inactive | inactive | inactive | inactive | – | –
CN(C)C(=O)C(c1ccccc1)c1ccccc1 | inactive | inactive | inactive | inactive | – | inactive | inactive | inactive | inactive | inactive | inactive | inactive | inactive | inactive | –
OCCCCO | inactive | inactive | inactive | inactive | – | inactive | inactive | inactive | inactive | inactive | inactive | inactive | inactive | – | inactive
CCOC(=O)CC(SP(=O)(OC)OC)C(=O)OCC (stereo not given) | inactive | inactive | inactive | inactive | – | inactive | inactive | inactive | inactive | inactive | inactive | inactive | inactive | inactive | –
